Bioassay records (PubChem BioAssay)
Shown is part of a subset that was picked to be rich in hits.
Dicer inh: inhibitors of Dicer pre-microRNA processing, primary screen, biochemical, cat-ELCCA, chemiluminescence. Endoribonuclease Dicer (Homo sapiens), Q9UPY3. cat-ELCCA pre-miR-21 Dicer processing; stronger effect = higher value. z-score at 25 µM. 47,000 compounds, 6% hits. AID 1347074, 2019; in the data active means z-score above about 3, passing the limit was not always enough;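 further: higher signal means more uncleaved substrate so more Dicer inhibition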
Large screens that a line does not name were inactive.

CCOc1ccc(N2C(=O)C3ON(c4ccccc4)C(c4ccco4)C3C2=O)cc1 (stereo not given)	none
Cc1cc(=O)[nH]c(NC(=O)C(C)(C)C)n1	none
CCCN(CCC)S(=O)(=O)c1ccc2c(c1)Cc1cc(S(=O)(=O)N(CCC)CCC)ccc1-2	none
COc1cc(C2NC(=O)c3c(sc4c3CCCC4)N2)cc(OC)c1OC (stereo not given)	none
CC(O)c1nc2ccccc2n1CC(=O)N(c1ccccc1)C(C)C (stereo not given)	none
O=C(Nc1nc2c(s1)Cc1ccccc1-2)c1ccc(F)c(Cl)c1	none
CSC(=Nc1ccccc1F)N1CCCCC1	Dicer inh 4.8
COc1cc(Cl)c(Cl)cc1Cl	none
COc1ccc(OC/C(N)=N/C(=S)Nc2ccc(Cl)cc2)cc1	none
O=C(O)CC(Sc1nc2sc3c(c2c(=O)[nH]1)CCCC3)C(=O)O (stereo not given)	none
Cn1c(=O)c2c(nc(N/N=C/c3ccc(O)cc3)n2Cc2c(Cl)cccc2Cl)n(C)c1=O	none
Cc1cccc(NCN2C(=O)c3ccccc3C2=O)c1C	none
COC(=O)C1(C(=O)OC)C2C3C4CC5C6C4C2C6C1C53 (stereo not given)	Dicer inh 5.4
Cc1nc(C(=O)N/N=C/c2[nH]ncc2Cl)cs1	none
CCOC(=O)c1c(C)n(-c2ccccc2)c2c1cc(O)c1ccccc12	none
COc1ccc(NC(=O)c2ccc([N+](=O)[O-])o2)cc1	none
COc1ccccc1NC(=S)NNC(=S)NC1CC2C=CC1C2 (stereo not given)	none
CCOC(=O)c1ccc(Oc2sccc2[N+](=O)[O-])cc1	Dicer inh 3.4
COc1cccc(C2Nc3c(C)cccc3-c3cc(C)nn32)c1OC (stereo not given)	none
O=C(NC(=O)N1CCN(c2ccc(C(F)(F)F)cc2[N+](=O)[O-])CC1)c1ccc([N+](=O)[O-])cc1	none
OCc1ccccc1-c1ccccc1CO	none
O=C(CSc1ncn[nH]1)c1ccc(O)cc1O	none
CCC(CC)C(=O)Nc1nnc(COC)s1	none
Cc1cc(C)c2c(c1)-c1cc(C)nn1C(c1ccc(O)c(O)c1)N2 (stereo not given)	Dicer inh 8.62
CCCC(C)(SCC(=O)O)SCC(=O)O	none
N#Cc1sccc1COc1ccc(Cl)cc1	none
CCc1ccc2[nH]c3nc(SCC(=O)O)nnc3c2c1	none
Cc1[nH][nH]c(=O)c1C(c1ccccc1OCc1ccc(F)cc1)c1c(C)[nH][nH]c1=O	none
Cn1c(=O)c2c(nc(NC3CCCCC3)n2Cc2ccccc2)n(C)c1=O	Dicer inh 3.63
COC(=O)c1sc(Br)c(Br)c1OC(=O)c1ccc(Cl)cc1Cl	none
CCOC(=O)c1cc(-c2ccc(Cl)cc2)oc1/C=N/OC(=O)c1ccco1	none
CCc1nc(C)cn1S(=O)(=O)c1ccc(C2CCCCC2)cc1	none
COc1ccc(CNc2nc3ccccc3n2CCN2CCOCC2)c(OC)c1	Dicer inh 3.5
COc1cc(C)c(C(c2ccc(N(C)C)cc2)c2ccc(N(C)C)cc2)cc1C	none
CSc1ccc(CN2CCN(S(=O)(=O)c3ccc(Cl)cc3)CC2)cc1	Dicer inh 3.5
NCC(c1ccccc1)c1c[nH]c2ccccc12 (stereo not given)	none
CS/C(=C/C(=O)c1ccco1)Nc1ccccc1Cl	none
Clc1ccc(-c2nc3ccccc3s2)cc1	none
Nc1nonc1C1=NS(=O)ON1 (stereo not given)	none
CCOC(=O)c1ccc(-n2c(=S)[nH]c3ccccc32)cc1	none
CC(C)OC(=O)CSc1nnc(-c2ccc(Br)cc2)o1	none
Cn1c(=O)c2c(nc(NCc3ccccc3)n2Cc2ccccc2)n(C)c1=O	none
COCc1nc(-c2cc3ccc(C)cc3[nH]c2=O)no1	none
CCOC(=O)c1sc2nc(C)cc(C)c2c1N(C(C)=O)C(C)=O	Dicer inh 3.4
CC1=C2CCC(C)CC23C2C(=O)N(Cc4ccc(Cl)cc4)C(=O)C2C1C1C(=O)N(Cc2ccc(Cl)cc2)C(=O)C13 (stereo not given)	none
CC1(C)Cc2c(sc(NC(=O)C(c3ccccc3)c3ccccc3)c2C#N)CO1	Dicer inh 4.5
COc1cccc2c1OC(c1ccc(O)cc1)N1N=C(c3ccccc3O)CC21 (stereo not given)	none
O=C(CSc1ccc2ccccc2n1)Nc1nsc(-c2ccccc2)n1	none
O=C(Nc1ccc(OC(F)(F)F)cc1)Nc1ccc2ccccc2n1	none
COc1ccc(C2C(C#N)=C(N)Oc3cc(O)ccc32)cc1Br (stereo not given)	none
COc1ccccc1C(=O)N=S1CCN(S(=O)(=O)c2ccc(Cl)cc2)CC1	none
O=C(Nc1nnc(/C=C/c2ccccc2)s1)c1ccc(Br)cc1	none
CCCCN1C(=O)N(c2nnc(C(C)(C)C)s2)C(=O)C1c1ccc(F)cc1 (stereo not given)	none
ON(Cc1ccc(Cl)cc1)Cc1ccc(Cl)cc1	Dicer inh 3
CSc1ccccc1NC(=O)CSc1nc(-c2ccco2)cc(C(F)(F)F)n1	none
CCN(C(C)=O)c1nc2c3ccccc3n(C(C)=O)c2s1	none
Cc1cc([N+](=O)[O-])nn1Cc1ccc(C(=O)O)cc1	none
COc1ccc(OCC(O)Cn2c(C)[n+](C)c3ccccc32)cc1 (stereo not given)	Dicer inh 3.8
OC1=C(O)c2nc3cc(F)ccc3nc21	Dicer inh 3.1
CC(C)(C)C(=O)c1cn(CC(=O)N2CCOCC2)c2ccccc12	none
Cc1cc(NC(=O)COCC(=O)O)n(C)n1	none
Nc1nc(SCC(=O)NCCCO)nc2sc3c(c12)CCCC3	none
CC(C)(C)c1ccc(OCc2ccc(C(=O)O)cc2)cc1	none
Cc1ccc(S(=O)(=O)NNc2ncnc3c(C)csc23)cc1	none
CCSC1=N/C(=C\c2cc3c(cc2Br)OCO3)C(=O)S1	none
Fc1cccc(NC(=S)NN=C2CCCCCC2)c1	Dicer inh 4.2
O=C(CCCO)Nc1ccc2c(c1)OCCO2	none
COCCCN=C(Nc1cc(C)c(C)cc1C)SC	Dicer inh 3.9
N/C(=N\C(=O)N1CCOCC1)c1ccccc1	none
CC(Cc1c[nH]c2ccccc12)C(=O)O (stereo not given)	Dicer inh 5
Cc1cc(Cl)cc2c1C(=O)/C(=C\c1cccnc1)S2	none
c1ccc(-c2csc3ncnc(NC4CCCCC4)c23)cc1	none
COc1ccc(/C(O)=C2/C(=O)C(=O)N(CCc3ccccc3)C2c2ccccc2F)cc1 (stereo not given)	none
COc1ccc(Oc2coc3cc(OC(=O)c4ccc(OC)cc4)ccc3c2=O)cc1	none
Cc1csc(NC(=O)Nc2ccc(C(F)(F)F)cc2)c1Cl	none
COc1ccc(O)c(C2=NN3C(C2)c2cccc(OC)c2OC3c2ccc(OC)c(O)c2)c1 (stereo not given)	none
NC(=O)C1c2ccccc2Oc2ccccc21	none
COc1ccc(-c2coc3cc(OCc4ccc(Br)cc4)cc(O)c3c2=O)cc1OC	Dicer inh 3.9
COc1ccc(NC(=S)N2CCc3sccc3C2c2ccc(OC)cc2)cc1 (stereo not given)	none
CSc1nnc2c(n1)OC(C)=Nc1ccccc1-2	none
Cc1c(N=CN(C(=O)C2CCCCC2)c2cccc([N+](=O)[O-])c2C)cccc1[N+](=O)[O-]	none
CC(C)S(=O)(=O)c1csc(NC(=O)Nc2ccc(C(F)(F)F)cc2)c1	none
NC(=O)c1c(NC(=O)c2ccc(Cl)cc2)sc2c1CCCC2	none
CCCOc1ccc(C2c3c(oc4ccccc4c3=O)C(=O)N2c2ccc(C)cn2)cc1 (stereo not given)	none
